Measurements published in paper PMC7862700, “An all-to-all approach to the identification of sequence-specific readers for epigenetic DNA modifications on cytosine”.

What was measured:
Assay in all cases: DAPPL (digital affinity profiling via proximity ligation, sequencing); 10 mM Tris-HCl pH 7.5, 50 mM NaCl, 1 mM DTT, 4% glycerol, room temperature, 30 min; GST-TFs on glutathione beads, 16-mer random dsDNA library, 0.1% formaldehyde crosslink after washing; high values mean tight binding
FEV = target: T1, FEV (Homo sapiens, UniProt Q99581 1-238); details: protein: recombinant; tags: N-terminal GST; dsDNA, one strand shown
T1 sequence: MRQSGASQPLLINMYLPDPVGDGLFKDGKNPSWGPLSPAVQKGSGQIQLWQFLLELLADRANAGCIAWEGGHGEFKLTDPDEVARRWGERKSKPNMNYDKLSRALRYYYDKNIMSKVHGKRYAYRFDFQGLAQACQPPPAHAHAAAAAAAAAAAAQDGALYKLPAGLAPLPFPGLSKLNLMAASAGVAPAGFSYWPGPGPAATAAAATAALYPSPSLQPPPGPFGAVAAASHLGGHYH
Procedure, shortened: (§1)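 After expression in yeast as GST fusions, human transcription factors were bound to glutathione beads, DNA-barcoded and mixed with a tag-only sample. The pools were incubated with 200 nmole of a 16-mer random double-stranded DNA library in Tris/NaCl/DTT/glycerol buffer (30 min, room temperature), washed and crosslinked with 0.1% formaldehyde. Proximity ligation with BsaI/T4 ligase ran for 1 h at 37 °C, before PCR amplification and sequencing on an Illumina NextSeq500. Binding signal is a hexamer's read frequency for a factor divided by its frequency for the tag-only sample.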

ETV5 = ETV5 (Homo sapiens, UniProt P41161 1-510); details: protein: recombinant; tags: N-terminal GST; dsDNA, one strand shown
Chain of ETV5 (P41161 whole entry): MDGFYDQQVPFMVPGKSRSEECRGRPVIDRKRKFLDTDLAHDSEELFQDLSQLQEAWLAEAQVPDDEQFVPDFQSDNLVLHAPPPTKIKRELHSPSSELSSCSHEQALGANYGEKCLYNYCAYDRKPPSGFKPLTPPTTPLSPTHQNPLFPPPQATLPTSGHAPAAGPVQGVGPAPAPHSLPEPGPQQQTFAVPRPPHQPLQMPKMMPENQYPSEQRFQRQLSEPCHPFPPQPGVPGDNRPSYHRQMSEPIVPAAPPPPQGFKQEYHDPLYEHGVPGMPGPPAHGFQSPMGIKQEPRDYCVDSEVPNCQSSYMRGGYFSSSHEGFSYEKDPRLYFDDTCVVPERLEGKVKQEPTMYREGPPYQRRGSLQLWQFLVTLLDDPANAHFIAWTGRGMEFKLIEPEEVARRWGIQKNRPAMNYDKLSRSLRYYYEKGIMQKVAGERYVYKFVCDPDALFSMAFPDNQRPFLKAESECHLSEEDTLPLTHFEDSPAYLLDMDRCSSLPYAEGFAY
Procedure, shortened: as §1

HSF1 = HSF1 (Homo sapiens, UniProt Q00613 1-529); details: protein: recombinant; tags: N-terminal GST; chain copies: 3; dsDNA, one strand shown
Chain of HSF1 (Q00613 whole entry): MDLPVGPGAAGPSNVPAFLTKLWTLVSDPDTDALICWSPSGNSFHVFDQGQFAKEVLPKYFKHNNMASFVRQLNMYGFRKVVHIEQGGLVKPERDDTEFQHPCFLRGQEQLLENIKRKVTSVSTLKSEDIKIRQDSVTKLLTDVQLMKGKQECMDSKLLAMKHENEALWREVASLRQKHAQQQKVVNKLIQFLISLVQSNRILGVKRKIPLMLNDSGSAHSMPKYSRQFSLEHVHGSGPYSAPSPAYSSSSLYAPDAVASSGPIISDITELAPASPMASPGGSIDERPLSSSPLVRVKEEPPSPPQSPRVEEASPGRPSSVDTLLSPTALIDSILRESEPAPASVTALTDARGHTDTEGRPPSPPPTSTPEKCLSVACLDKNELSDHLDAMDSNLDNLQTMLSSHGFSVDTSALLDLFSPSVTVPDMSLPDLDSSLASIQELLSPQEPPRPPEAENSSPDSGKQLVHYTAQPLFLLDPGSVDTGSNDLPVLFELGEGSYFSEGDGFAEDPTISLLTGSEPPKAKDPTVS
Procedure, shortened: as §1

SPIC = target: T2, SPIC (Homo sapiens, UniProt Q8N5J4 1-248); details: protein: recombinant; tags: N-terminal GST; dsDNA, one strand shown
T2 sequence: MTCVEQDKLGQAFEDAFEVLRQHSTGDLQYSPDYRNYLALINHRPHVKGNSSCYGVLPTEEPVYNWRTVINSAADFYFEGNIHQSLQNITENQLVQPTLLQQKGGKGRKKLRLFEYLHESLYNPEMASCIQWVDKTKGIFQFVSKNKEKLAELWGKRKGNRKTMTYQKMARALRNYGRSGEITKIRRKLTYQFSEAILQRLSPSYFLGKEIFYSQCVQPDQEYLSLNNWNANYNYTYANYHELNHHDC
Procedure, shortened: as §1

ELF4 = ELF4 (Homo sapiens, UniProt Q99607 1-663); details: protein: recombinant; tags: N-terminal GST; dsDNA, one strand shown
Chain of ELF4 (Q99607 whole entry): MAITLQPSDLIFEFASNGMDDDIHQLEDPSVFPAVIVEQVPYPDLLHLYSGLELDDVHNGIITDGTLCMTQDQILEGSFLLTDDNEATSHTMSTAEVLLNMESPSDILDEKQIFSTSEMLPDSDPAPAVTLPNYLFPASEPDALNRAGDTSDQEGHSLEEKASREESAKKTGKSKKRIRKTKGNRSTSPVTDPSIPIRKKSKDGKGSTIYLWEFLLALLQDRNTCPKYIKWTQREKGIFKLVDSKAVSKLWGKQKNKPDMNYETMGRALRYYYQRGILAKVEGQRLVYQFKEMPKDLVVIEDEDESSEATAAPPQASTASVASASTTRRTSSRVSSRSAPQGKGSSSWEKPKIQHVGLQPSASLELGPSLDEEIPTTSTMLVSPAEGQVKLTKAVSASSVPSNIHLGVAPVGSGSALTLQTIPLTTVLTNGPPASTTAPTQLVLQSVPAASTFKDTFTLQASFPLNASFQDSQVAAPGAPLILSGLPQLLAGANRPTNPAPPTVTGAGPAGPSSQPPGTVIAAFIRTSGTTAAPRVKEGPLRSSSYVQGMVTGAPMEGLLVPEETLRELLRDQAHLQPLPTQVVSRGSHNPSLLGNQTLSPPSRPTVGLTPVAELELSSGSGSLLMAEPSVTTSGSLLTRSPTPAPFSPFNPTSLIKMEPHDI
Procedure, shortened: as §1

ELK4 = target: T3, ELK4 (Homo sapiens, UniProt P28324-2 1-405); details: protein: recombinant; tags: N-terminal GST; dsDNA, one strand shown
T3 sequence: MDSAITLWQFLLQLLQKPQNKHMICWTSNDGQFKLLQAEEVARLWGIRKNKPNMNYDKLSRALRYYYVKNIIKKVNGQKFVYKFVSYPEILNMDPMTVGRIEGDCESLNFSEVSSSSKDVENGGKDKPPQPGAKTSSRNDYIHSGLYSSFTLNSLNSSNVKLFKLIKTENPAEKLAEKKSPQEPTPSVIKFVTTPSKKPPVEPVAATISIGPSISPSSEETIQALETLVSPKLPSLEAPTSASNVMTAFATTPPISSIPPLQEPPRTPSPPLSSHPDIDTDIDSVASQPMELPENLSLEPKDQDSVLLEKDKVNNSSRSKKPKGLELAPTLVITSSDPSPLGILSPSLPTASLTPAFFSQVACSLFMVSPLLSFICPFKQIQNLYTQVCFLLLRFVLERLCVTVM
Procedure, shortened: as §1

ETV2 = target: T4, ETV2 (Homo sapiens, UniProt O00321 1-342); details: protein: recombinant; tags: N-terminal GST; dsDNA, one strand shown
T4 sequence: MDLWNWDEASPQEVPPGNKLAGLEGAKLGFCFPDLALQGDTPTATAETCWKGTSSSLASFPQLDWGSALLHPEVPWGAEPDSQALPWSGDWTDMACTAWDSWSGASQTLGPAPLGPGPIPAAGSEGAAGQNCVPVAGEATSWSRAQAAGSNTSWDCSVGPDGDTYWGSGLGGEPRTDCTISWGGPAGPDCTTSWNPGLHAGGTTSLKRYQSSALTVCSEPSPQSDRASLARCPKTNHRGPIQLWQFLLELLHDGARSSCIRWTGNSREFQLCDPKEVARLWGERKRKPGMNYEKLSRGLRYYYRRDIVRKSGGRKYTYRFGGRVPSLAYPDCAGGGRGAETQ
Procedure, shortened: as §1

ELF3 = target: T5, ELF3 (Homo sapiens, UniProt P78545 1-371); details: protein: recombinant; tags: N-terminal GST; dsDNA, one strand shown
T5 sequence: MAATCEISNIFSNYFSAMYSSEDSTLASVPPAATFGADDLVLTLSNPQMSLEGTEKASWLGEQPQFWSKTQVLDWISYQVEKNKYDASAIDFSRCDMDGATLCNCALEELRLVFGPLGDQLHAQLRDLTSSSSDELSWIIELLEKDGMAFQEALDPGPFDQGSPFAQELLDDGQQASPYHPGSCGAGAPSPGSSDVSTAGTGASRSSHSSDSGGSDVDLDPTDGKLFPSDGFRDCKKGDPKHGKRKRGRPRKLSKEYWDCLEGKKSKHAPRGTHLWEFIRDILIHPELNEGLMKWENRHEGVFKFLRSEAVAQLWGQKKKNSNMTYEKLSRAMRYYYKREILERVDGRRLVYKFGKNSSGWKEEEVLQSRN
Procedure, shortened: as §1

CRX = CRX (Homo sapiens, UniProt O43186 1-299); details: protein: recombinant; tags: N-terminal GST; dsDNA, one strand shown
Chain of CRX (O43186 whole entry): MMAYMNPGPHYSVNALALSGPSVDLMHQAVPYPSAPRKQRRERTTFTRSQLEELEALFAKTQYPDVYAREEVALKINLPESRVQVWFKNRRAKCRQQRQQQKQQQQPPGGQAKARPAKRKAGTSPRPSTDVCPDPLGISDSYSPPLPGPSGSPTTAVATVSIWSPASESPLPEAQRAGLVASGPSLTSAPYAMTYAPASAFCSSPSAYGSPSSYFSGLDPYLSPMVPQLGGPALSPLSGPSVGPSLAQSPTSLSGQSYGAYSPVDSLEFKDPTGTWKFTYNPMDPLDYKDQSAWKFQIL
Procedure, shortened: as §1

## TCCTAC
FEV
  binding signal: 1.4 fold enrichment (6-mer frequency, TF over GST control)
ETV5
  binding signal: 1.51 fold enrichment (6-mer frequency, TF over GST control)
HSF1
  binding signal: 1.21 fold enrichment (6-mer frequency, TF over GST control)
SPIC
  binding signal: 1.54 fold enrichment (6-mer frequency, TF over GST control)
ELF4
  binding signal: 1.41 fold enrichment (6-mer frequency, TF over GST control)
ELK4
  binding signal: 1.29 fold enrichment (6-mer frequency, TF over GST control)
ETV2
  binding signal: 1.59 fold enrichment (6-mer frequency, TF over GST control)
ELF3
  binding signal: 1.16 fold enrichment (6-mer frequency, TF over GST control)
CRX
  binding signal: 1.31 fold enrichment (6-mer frequency, TF over GST control)
